Structures are written as SMILES. Where “and” joins values, the source holds several entries; their conditions need not be identical. Equal values may be shown once. This is part of a sample that, as a whole, favours compounds with a hit. Of some 83,000 tested, about 20% had one in any assay.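 Cell lines were cultured in 96-well plates, exposed to a single compound concentration, and assessed for percent growth 48 hours later.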 Calls of active or inactive are those of the source. How the source made its calls: active means growth percent below 10; inactive means the rest.

The test system of this experiment is MDA-MB-468 breast. Put plainly: NCI-60 one-dose screen, 48 h (100 = growth as untreated, 0 = no growth, -100 = all killed). The settings on record: 10 µM unless noted.
Consider `CCOC(=O)c1c(NC(=O)c2ccccc2C(F)(F)F)sc2c1CCC(=O)C2`, for which the growth was 58.6% (inactive).
As for `Fc1ccc(-c2nnc(N3CCOCC3)c3ccccc23)cc1`, the growth was 98.8% (inactive).
Next, `Cc1ccc2c(c1)=C/C(=C\c1cc(-c3ccccc3)[nH]c1O)C(=O)N=2`: 8.74% (active); `CCOC(=O)/C(C#N)=C1/C(=O)Nc2ccccc21`: 134% (inactive).
To `Oc1[nH]c2ccccc2c1/C=c1/cc2c(c(-c3ccc(F)cc3)n1)=Nc1ccccc1-2` belongs -60.8% (active); to `CCOc1cccc(/C=N\Nc2nc(=O)cc(C(=O)OC)s2)c1O`, 49.9% (inactive).
Next, `COc1cc(C(=O)/C=C/c2c(C)n([O-])c3ccc(C)cc3[n+]2=O)cc(OC)c1OC`: 30.3% (inactive).
`CCN(CC)c1ccc(/C=N/NC(=O)CSc2nc3ccccc3c(=O)n2CCc2ccc(S(N)(=O)=O)cc2)c(O)c1`: the growth is -7.72% (active).
Next, `CCN(CC)Cc1cc2[nH]c3c4ccc(Cl)cc4ncc3c2cc1OC`: -12.8% (active) and -25.8% (active); `CCCOCC(O)CNCCN` (configuration not stated): 106% (inactive); `O=C(Nc1cc(=O)[nH]c(=O)[nH]1)C(Cl)Cl`: 98.5% (inactive).
Consider `O=C(CCl)Nc1ccc2c(Nc3cc(O)ccc3Cl)ncnc2c1`, for which the growth is -61.7% (active).
To `Cc1cc(O)cc(O)c1N=NC1=NCCS1` belongs 109% (inactive).
Next, `Nc1nc(N)c2c(n1)NC(c1ccc(Cl)cc1)C1CCc3ccccc3C1=N2` (configuration not stated): 18.6% (inactive); `CC1=C(CCCOC(=O)NCCCl)C2=C(C)C3(CC3)[C@@](C)(O)C(=O)C2=C1`: -55% (active); `COc1ccc(/C=C2\NC(=S)NC2=O)cc1`: 102% (inactive).
As for `O=Cc1ccc(-c2cn3ccnc3c(-c3ccc4ncn(Cc5ccccc5)c4c3)n2)cc1`, the growth was 105% (inactive).
To `COc1ccc(-c2cc(-c3cccnc3)nc3sc4c(N)c(C(C)=O)c(-c5ccccc5)nc4c23)cc1OC` belongs 76.3% (inactive).
To `COc1ccc(C(=O)Nc2ncc(Cc3ccccc3Cl)s2)cc1` belongs 24.7% (inactive); to `O=C1/C=C/[C@@H](O)[C@@H]2C[C@@H](O)C[C@H]2/C=C/CCC[C@H](CCOCc2ccccc2)O1`, -41.9% (active); to `COc1cc(C2CC(c3cccc(Br)c3)=NN2C(C)=O)cc(OC)c1OC` (configuration not stated), 24.1% (inactive).
For the molecule `COc1nc2c(c(=O)n1C)CN(c1ccccc1)C(=O)C(C)N2` (configuration not stated), the growth was 86.3% (inactive).
Next, `COc1cc2cc(Oc3ccc(NC(=O)Nc4ccc(F)c(C(F)(F)F)c4)cc3)c(C)nc2cc1OCCN1CCCCC1`: 71.3% (inactive); `CC(C)C(=O)Nc1ccc([N+](=O)[O-])c(C(F)(F)F)c1`: 61.7% (inactive).
To `O=[N+]([O-])c1cccc2ccc(N/N=C/c3ccccc3O)nc12` belongs 4.06% (active) and 89.3% (inactive); to `CC(=O)[C@H]1CC[C@H]2[C@@H]3CC[C@@H]4CC=C(C=O)C[C@]4(C)[C@H]3CC[C@]12C`, 99.4% (inactive).
Next, `COc1cccc(C2C(C#N)=C(N)Oc3c2ccc2ccccc32)c1` (configuration not stated): 11.6% (inactive).

(Values after PubChem BioAssay (NCI).)
